The panel holds about 79,000 compounds, 15% with a hit somewhere; the sample as a whole holds those more often. Calls of active or inactive are those of the source. No stated cut-off is given here; in the data, active means growth inhibition above about 70%; inactive means the rest.
How the values were obtained:
[1] = NCI Yeast Anticancer Drug Screen. Data for the rad52 strain (AID 147);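 further: 0% = growth of vehicle-treated control cultures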; conditions: S. cerevisiae rad52 mutant growth inhibition, hits give high values
Outline: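 Yeast strain carrying a DNA damage repair alteration was exposed to test compounds. Growth inhibition was measured relative to vehicle-treated controls.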

[2] = NCI Yeast Anticancer Drug Screen. Data for the wt1 strain (AID 149);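 further: 0% = growth of vehicle-treated wt1 cultures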; conditions: S. cerevisiae wt1 strain (SPY 50644) growth inhibition, hits give high values
Outline: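 Compounds are added to wt1 yeast cultures. Growth is then measured. Inhibition is expressed relative to vehicle-treated controls.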

[3] = NCI Yeast Anticancer Drug Screen. Data for the rad50EPP+ strain (AID 151);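 further: 0% = growth of vehicle-treated control cultures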; conditions: S. cerevisiae rad50 mutant strain, hits give high values
Outline: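 Yeast strain carrying rad50 alteration (rad50EPP+) exposed to compounds; growth inhibition measured relative to vehicle-treated controls.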

[4] = NCI Yeast Anticancer Drug Screen. Data for the rad50 strain (AID 155);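 further: 0% = growth of vehicle-only cultures of the same strain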; conditions: S. cerevisiae rad50 strain growth inhibition, hits give high values
Outline: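 Inhibition values express reduced yeast growth in compound-treated cultures relative to vehicle-treated controls.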

[5] = NCI Yeast Anticancer Drug Screen. Data for the mec2-1 strain (AID 157); conditions: S. cerevisiae mec2-1 strain, hits give high values
Outline: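 mec2-1 yeast strain, carrying an alteration in DNA damage repair or cell cycle control, was exposed to compounds; growth inhibition was measured relative to vehicle-treated controls.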

[6] = NCI Yeast Anticancer Drug Screen. Data for the rad14 strain (AID 159);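 further: 0% = growth of vehicle-treated control cultures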; conditions: S. cerevisiae rad14 strain growth inhibition, hits give high values
Outline: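 A mutant yeast strain defective in DNA damage repair is treated with compound; inhibition of its growth is scored against untreated, vehicle-exposed cultures.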

[7] = NCI Yeast Anticancer Drug Screen. Data for the sgs1 mgt1 strain (AID 161);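 further: 0% = growth of cultures given vehicle only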; conditions: S. cerevisiae sgs1 mgt1 strain, hits give high values
Outline: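 Growth of a repair-deficient yeast mutant was monitored after compound treatment and expressed as inhibition relative to vehicle-treated cultures.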

[8] = NCI Yeast Anticancer Drug Screen. Data for the CLN2oe strain (AID 163);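 further: 0% = growth of vehicle-only control cultures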; conditions: S. cerevisiae CLN2oe strain, hits give high values
Outline: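 Yeast cells carrying a defined cell-cycle control alteration were exposed to test compounds. Growth inhibition was scored against vehicle-treated control cultures.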

[9] = NCI Yeast Anticancer Drug Screen. Data for the cln2 rad14 strain (AID 165);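 further: 0% = growth equal to vehicle treated cultures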; conditions: S. cerevisiae cln2 rad14 strain, hits give high values
Outline: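 Yeast carrying cln2 and rad14 alterations (cell cycle control and DNA damage repair) were exposed to compounds. Growth inhibition was measured against vehicle-treated controls.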

[10] = NCI Yeast Anticancer Drug Screen. Data for the bub3 strain (AID 167); conditions: S. cerevisiae bub3 mutant strain, hits give high values
Outline: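 Steps: expose the mutant yeast strain to compound; grow alongside vehicle-treated cultures; measure growth; express inhibition against the vehicle cultures.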

[11] = NCI Yeast Anticancer Drug Screen. Data for the wt2 strain (AID 169);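 further: 0% = growth of vehicle-treated yeast cultures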; conditions: S. cerevisiae wt2 strain growth inhibition, hits give high values
Outline: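 Yeast cells were exposed to test compounds, and growth inhibition was measured relative to vehicle-treated controls.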

[12] = NCI Yeast Anticancer Drug Screen. Data for the mlh1 strain (AID 171);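 further: 0% = growth of vehicle-treated control cultures of the same strain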; conditions: S. cerevisiae mlh1 strain growth inhibition, hits give high values
Outline: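 Yeast carrying a defined genetic alteration in DNA damage repair or cell cycle control were exposed to test compounds. Growth inhibition was measured relative to vehicle-treated controls.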

[13] = NCI Yeast Anticancer Drug Screen. Data for the sgs1 strain (AID 173);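 further: 0% = growth of vehicle-only control cultures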; conditions: S. cerevisiae sgs1 mutant, hits give high values
Outline: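 Yeast mutant strains carrying defined defects in DNA damage repair or cell cycle control were exposed to test compounds. Growth inhibition was scored against vehicle-treated controls.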

[14] = NCI Yeast Anticancer Drug Screen. Data for the rad18 strain (AID 177); conditions: S. cerevisiae rad18 mutant growth inhibition, hits give high values
Outline: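 Yeast carrying a defined DNA damage repair alteration were exposed to compounds. Growth inhibition was expressed relative to vehicle-treated controls.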

[15] = NCI Yeast Anticancer Drug Screen. Data for the mlh1 rad18 strain (AID 175); conditions: S. cerevisiae mlh1 rad18 strain growth inhibition, hits give high values
Outline: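 Growth inhibition of the yeast strain was measured after compound exposure and expressed relative to vehicle-treated controls. The strain carries defined defects in DNA damage repair.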

[16] = at 5.0 µM (retest, dose inferred, filed as 0.5)
[17] = at 50.0 µM (retest, dose inferred, filed as 5.0)

Measured: growth inhibition

CC(=O)N1C(=O)/C(=C\C(=O)c2ccc(Cl)cc2)c2ccccc21
active: [1]; at 33.0 µM 93% | [1]; at 100.0 µM 94% | [2]; at 33.0 µM 79% | [2]; at 100.0 µM 94% | [3]; at 100.0 µM 72% | [4]; at 33.0 µM 90% | [4]; [17] 96% | [4]; at 50.0 µM 76% | [4]; at 100.0 µM 92% | [5]; at 33.0 µM 81% | [5]; [17] 98% | [5]; at 50.0 µM 87.4% | [5]; at 100.0 µM 91% | [6]; at 33.0 µM 71% | [6]; at 100.0 µM 92% | [7]; [17] 96% | [7]; at 50.0 µM 86.3% | [8]; at 100.0 µM 90% | [9]; [17] 91% | [9]; at 50.0 µM 77.2% | [10]; at 33.0 µM 81% | [10]; [17] 96% | [10]; at 50.0 µM 85.8% | [10]; at 100.0 µM 92% | [11]; at 11.0 µM 93% | [11]; at 33.0 µM 97% | [11]; at 100.0 µM 93% | [12]; at 33.0 µM 78% | [12]; at 100.0 µM 92% | [13]; at 33.0 µM 87% | [13]; at 100.0 µM 92% | [14]; at 33.0 µM 92% | [14]; at 100.0 µM 92%
inactive: [1]; at 1.2 µM 8% | [1]; at 3.7 µM 34% | [1]; at 11.0 µM 59% | [2]; at 1.2 µM 5% | [2]; at 3.7 µM 7% | [2]; at 11.0 µM 31% | [3]; at 1.2 µM -2% | [3]; at 3.7 µM 12% | [3]; at 11.0 µM 22% | [3]; at 33.0 µM 47% | [4]; at 1.2 µM 11% | [4]; at 3.7 µM 0% | [4]; [16] 44% | [4]; at 11.0 µM 51% | [5]; at 1.2 µM -3% | [5]; at 3.7 µM -8% | [5]; [16] 45% | [5]; at 11.0 µM 17% | [6]; at 1.2 µM -16% | [6]; at 3.7 µM -10% | [6]; at 11.0 µM 8% | [7]; [16] 41% | [8]; at 1.2 µM -38% | [8]; at 3.7 µM -14% | [8]; at 11.0 µM 2% | [8]; at 33.0 µM 66% | [9]; [16] 14% | [10]; at 1.2 µM 2% | [10]; at 3.7 µM -23% | [10]; [16] 13% | [10]; at 11.0 µM -15% | [11]; at 1.2 µM 25% | [11]; at 3.7 µM 52% | [12]; at 1.2 µM -18% | [12]; at 3.7 µM 2% | [12]; at 11.0 µM 31% | [13]; at 1.2 µM -15% | [13]; at 3.7 µM 17% | [13]; at 11.0 µM 49% | [14]; at 1.2 µM 14% | [14]; at 3.7 µM 32% | [14]; at 11.0 µM 66%

CC(C)(C)c1ccc(O)c(C(c2ccc([N+](=O)[O-])cc2)c2cc(C(C)(C)C)ccc2O)c1
active: [1]; at 33.0 µM 79% | [1]; at 100.0 µM 84% | [2]; at 33.0 µM 81% | [2]; at 100.0 µM 90% | [4]; at 33.0 µM 85% | [4]; [17] 88% | [4]; at 50.0 µM 84.3% | [4]; at 100.0 µM 92% | [5]; at 33.0 µM 85% | [5]; [17] 94% | [5]; at 50.0 µM 89% | [5]; at 100.0 µM 92% | [6]; at 33.0 µM 71% | [6]; at 100.0 µM 90% | [7]; [17] 93% | [8]; at 33.0 µM 80% | [8]; at 100.0 µM 91% | [9]; [17] 93% | [9]; at 50.0 µM 82.8% | [10]; at 33.0 µM 88% | [10]; [17] 94% | [10]; at 50.0 µM 84.2% | [10]; at 100.0 µM 92% | [11]; at 33.0 µM 81% | [11]; at 100.0 µM 83% | [12]; at 33.0 µM 90% | [12]; at 100.0 µM 93% | [15]; [17] 93% | [15]; at 50.0 µM 80.2% | [14]; at 33.0 µM 70% | [14]; at 100.0 µM 88%
inactive: [1]; at 1.2 µM 29% | [1]; at 3.7 µM 24% | [1]; at 11.0 µM 57% | [2]; at 1.2 µM -2% | [2]; at 3.7 µM -4% | [2]; at 11.0 µM 42% | [3]; at 1.2 µM 7% | [3]; at 3.7 µM -8% | [3]; at 11.0 µM -24% | [3]; at 33.0 µM -14% | [3]; at 100.0 µM -10% | [4]; at 1.2 µM 19% | [4]; at 3.7 µM 14% | [4]; [16] 21% | [4]; at 11.0 µM 61% | [5]; at 1.2 µM -1% | [5]; at 3.7 µM 14% | [5]; [16] 7% | [5]; at 11.0 µM 57% | [6]; at 1.2 µM -9% | [6]; at 3.7 µM -24% | [6]; at 11.0 µM 14% | [7]; [16] 29% | [7]; at 50.0 µM 29.1% | [8]; at 1.2 µM 2% | [8]; at 3.7 µM 19% | [8]; at 11.0 µM 38% | [9]; [16] 43% | [10]; at 1.2 µM 9% | [10]; at 3.7 µM 16% | [10]; [16] 33% | [10]; at 11.0 µM 53% | [11]; at 1.2 µM -16% | [11]; at 3.7 µM -19% | [11]; at 11.0 µM 46% | [12]; at 1.2 µM 12% | [12]; at 3.7 µM 6% | [12]; at 11.0 µM 29% | [15]; [16] 36% | [14]; at 1.2 µM 21% | [14]; at 3.7 µM 41% | [14]; at 11.0 µM 57%

CCCCCCCCN1C(=O)c2ccccc2C1=O
inactive: [1]; at 1.2 µM 0% | [1]; at 3.7 µM 0% | [1]; at 11.0 µM 5% | [1]; at 33.0 µM 10% | [1]; at 100.0 µM 6% | [2]; at 1.2 µM -2% | [2]; at 3.7 µM -1% | [2]; at 11.0 µM -1% | [2]; at 33.0 µM -4% | [2]; at 100.0 µM -6% | [3]; at 1.2 µM 2% | [3]; at 3.7 µM 9% | [3]; at 11.0 µM 14% | [3]; at 33.0 µM 18% | [3]; at 100.0 µM 42% | [4]; at 1.2 µM 0% | [4]; at 3.7 µM 3% | [4]; [16] 20% | [4]; at 11.0 µM 6% | [4]; at 33.0 µM 10% | [4]; [17] 15% | [4]; at 50.0 µM 39.5% | [4]; at 100.0 µM -2% | [5]; at 1.2 µM -3% | [5]; at 3.7 µM -4% | [5]; [16] -7% | [5]; at 11.0 µM -5% | [5]; at 33.0 µM -4% | [5]; [17] 13% | [5]; at 50.0 µM 50% | [5]; at 100.0 µM 0% | [6]; at 1.2 µM -2% | [6]; at 3.7 µM 0% | [6]; at 11.0 µM 6% | [6]; at 33.0 µM 14% | [6]; at 100.0 µM 18% | [7]; [16] 1% | [7]; [17] 36% | [8]; at 1.2 µM -2% | [8]; at 3.7 µM 0% | [8]; at 11.0 µM -1% | [8]; at 33.0 µM -2% | [8]; at 100.0 µM -1% | [9]; [16] -15% | [9]; [17] -7% | [9]; at 50.0 µM -91.1% | [10]; at 1.2 µM 2% | [10]; at 3.7 µM 4% | [10]; [16] 8% | [10]; at 11.0 µM 21% | [10]; at 33.0 µM 39% | [10]; [17] 40% | [10]; at 100.0 µM 50% | [11]; at 1.2 µM -2% | [11]; at 3.7 µM -3% | [11]; at 11.0 µM -4% | [11]; at 33.0 µM -5% | [11]; at 100.0 µM -4% | [12]; at 1.2 µM 0% | [12]; at 3.7 µM 0% | [12]; at 11.0 µM 3% | [12]; at 33.0 µM 7% | [12]; at 100.0 µM 14% | [14]; at 1.2 µM -2% | [14]; at 3.7 µM -3% | [14]; at 11.0 µM -2% | [14]; at 33.0 µM 4% | [14]; at 100.0 µM 14%
active: [7]; at 50.0 µM 78.7% | [10]; at 50.0 µM 89.5%
